Bioassay records deposited in PubChem BioAssay by The Scripps Research Institute Molecular Screening Center.
MITF primary – inhibitors of human MITF; AlphaScreen MITF homodimerization, bead proximity signal; inhibition, % at 2.6 µM; hit rate 0.91% among 650,000; AID 1259374; in the data active = inhibition above about 50%;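 note: 0% = vehicle wells with protein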
TEAD-YAP block – TEAD-YAP interaction inhibition; HEK-TIYL cells, TEAD-Gal4/YAP UAS-luciferase luminescence; inhibition, % at 9.12 µM; hit rate 1.4% among 640,000; AID 1259422; in the data active = inhibition above about 32%;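 note: 0% = median of test compound wells and 100% = reference inhibitor wells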
GPR151 activ – activates the human receptor GPR151. Q8TDV0. PathHunter beta-arrestin GPR151 cells, luminescence. activation, % at 11.2 µM. hit rate 1% among 650,000. AID 1508602; in the data active = activation above about 4.9%;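 note: 0% = median of compound wells and 100% = cells with positive control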
FBW7 act – activators of human E3 ligase FBW7; Q969H0; AlphaScreen FBW7–phospho-cyclin E peptide binding, activator screen; normalized activity (activation), % at 26.1 µM; hit rate 0.13% among 650,000; in the data active = normalized activity above about 1.9%;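 note: purified mutant Fbw7 with reduced substrate affinity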
Target sequence (Q969H0 whole entry, looked up): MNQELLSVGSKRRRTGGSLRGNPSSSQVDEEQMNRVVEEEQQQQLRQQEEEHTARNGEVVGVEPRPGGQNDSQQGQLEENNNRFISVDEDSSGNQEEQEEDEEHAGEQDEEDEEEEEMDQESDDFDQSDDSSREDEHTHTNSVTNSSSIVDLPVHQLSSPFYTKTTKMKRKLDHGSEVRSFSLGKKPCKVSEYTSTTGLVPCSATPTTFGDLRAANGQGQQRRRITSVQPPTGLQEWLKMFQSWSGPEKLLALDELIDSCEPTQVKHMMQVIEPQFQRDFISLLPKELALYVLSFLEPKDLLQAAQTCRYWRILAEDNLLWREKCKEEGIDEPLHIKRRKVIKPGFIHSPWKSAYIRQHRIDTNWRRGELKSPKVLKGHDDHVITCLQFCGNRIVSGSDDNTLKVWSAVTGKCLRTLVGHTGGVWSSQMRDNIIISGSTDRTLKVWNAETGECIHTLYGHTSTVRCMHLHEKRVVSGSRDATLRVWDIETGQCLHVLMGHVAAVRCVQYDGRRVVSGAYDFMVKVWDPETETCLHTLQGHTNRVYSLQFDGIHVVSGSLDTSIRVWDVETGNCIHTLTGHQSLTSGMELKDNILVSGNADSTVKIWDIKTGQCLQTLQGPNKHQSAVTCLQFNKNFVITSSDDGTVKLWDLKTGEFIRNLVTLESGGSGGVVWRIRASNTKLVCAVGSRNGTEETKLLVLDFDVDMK
GPR151 conf act – human GPR151 activation, confirmation screen. shares compounds with GPR151 activ. GPR151 PathHunter beta-arrestin cells, luminescence, 90 min; % of EA-reagent control over plate median. activation, % at 11.2 µM. 6,700 tested, under 10 active. AID 1508609;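 active = mean percent activation across replicates above the confirmation screen cutoff of 4.91%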
GPR119 ag – activates human GPR119 in a GPR151 counter-screen; hit rate 0.3% among 6,700; GPR119 PathHunter beta-arrestin cells, luminescence, 90 min; 0 = compound-well median, 100 = enzyme-acceptor control; shares compounds with GPR151 activ; activation, % at 11.2 µM;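 active = mean percent activation in the counterscreen above 29.09%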;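 note: counterscreen on off-target GPR119 to flag nonselective hits from the GPR151 activator screen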
Numbers without * were called inactive; . = not tested or not shown; ! = a repeat was not active. Shown are actives, neighbours in structure and some others; about 3.4% of the full set was active somewhere.

SMILES	MITF primary	TEAD-YAP block	GPR151 activ	FBW7 act	GPR151 conf act	GPR119 ag
COc1ccc(CCNC(=O)c2cccc(N3CCCC3CO)n2)cc1 (stereo unspecified)	3.2	46.5*	8.7*	0.1	-0.1	-6.9
CC(=O)c1cccc(NC(=O)c2cnn3c(C(F)(F)F)cc(-c4ccco4)nc23)c1	-8.9	3.9	5.1*	-0.1	0.5	1.3
c1ccc(CN2CCC(Nc3nc(Nc4ccc5ncccc5c4)nc4c3ncn4-c3ccsc3)CC2)cc1	-5.5	2.4	5.5*	-0.1	0.1	-12.5
CC(C)(C)NC(=O)NC(=O)COC(=O)Cn1cnc2ccccc2c1=O	3.8	2.4	6.8*	-0.2	-0.4	1.9
N#C/C(=C(/O)CSc1nncn1-c1ccccc1)c1nc2ccccc2[nH]1	23.2	-21.5	0.6	0.2	.	.
Cc1ccc(C(=O)Nc2cccc(C(F)(F)F)c2)o1	19.1	-4.6	7.1*	0.3	1.1	10.9
CCS(=O)(=O)c1ncc(Cl)c(C(=O)Nc2ccc(Cl)cc2)n1	-5.3	28.4	-2.4	-0.1	.	.
Cn1c(-c2ccc(Br)cc2)cnc1NCc1cccnc1	25.9	2.2	-0.1	0.6	.	.
CCOC(=O)c1c(NC(=O)CSc2nnc(CNC(=O)c3ccc(OC)cc3)n2-c2ccc([N+](=O)[O-])cc2)sc2c1CCCCC2	6.6	0.9	5.9*	0.1	0.9	-8.5
Cc1[nH]n(-c2ccccc2)c(=S)c1/C=N/c1ccccn1	-7.6	6.4	5.9*	-0.1	0.4	4.9
O=C(Cc1cn(-c2ccc(Oc3ccccc3)nn2)c2ccccc12)NCCOc1ccccc1	13.6	-11.9	2.7	0.1	.	.
C=CCC(CC=C)(C(=O)O)c1ccccc1	5.0	1.3	5.8*	0.4	-0.6	-7.0
CCOP(=O)(OCC)c1nc(-c2cccc([N+](=O)[O-])c2)oc1N1CCCCC1	3.3	-5.3	10.9*	-0.1	0.6	5.2
O=C1CCCN1Cc1n[nH]c(=S)n1-c1ccccn1	15.5	-1.5	0.9	0.1	.	.
CCCN1C(=O)CN(C2CCCCC2)C(=O)C1c1ccc(OCC)c(OC)c1 (stereo unspecified)	-3.2	-9.7	-1.0	-0.4	.	.
COc1ccc(CNC(=O)C2CC(=O)N(c3ccc(F)cc3)C2)cc1 (stereo unspecified)	-1.4	5.8	0.5	0.1	.	.
CC(C)(CO)Nc1nc(-c2ccccc2)c2cc(Br)ccc2n1	-26.9	-4.2	0.5	0.5	.	.
Nc1oncc1-c1ccc(NC(=O)C2COc3ccccc3C2)cc1 (stereo unspecified)	4.6	6.1	1.8	-0.1	.	.
Cc1ccc2c(c1)C(=C(C#N)C#N)C=C(c1cccs1)O2	1.0	-8.7	5.3*	-0.1	0.2	9.8
CCNc1cc(N2CCCC2)c2noc3c2c1C(=O)c1ccccc1-3	7.9	4.0	-0.8	-0.2	.	.
CCN(CC)CCOC(=O)c1ccc(NC(=O)CNC(=O)C2CCCCC2)cc1	9.6	9.8	5.9*	-0.1	-0.2	-8.3
CCOc1ccccc1NC(=O)CCc1c(C)nc2c(c1C)c(=O)n(C)c(=O)n2C	1.6	-4.2	1.6	1.0	.	.
O=C(NCCC1=CCCCC1)c1ccc(N2CC3CC(C2)c2cccc(=O)n2C3)c(NC(=O)c2c(F)cccc2F)c1 (stereo unspecified)	4.3	-3.5	8.0*	0.0	0.1	3.0
COc1ccc(-c2cc(-c3ccccc3)c(C#N)c(SCC3(O)CCCCC3S(C)=O)n2)cc1 (stereo unspecified)	8.0	-6.8	3.7	0.0	.	.
CCOc1ccc(NC(=O)C(=O)NCCCO)cc1	19.3	-11.1	-0.4	1.1	.	.
SMILES	MITF primary	TEAD-YAP block	GPR151 activ	FBW7 act	GPR151 conf act	GPR119 ag
O=C(N/N=C/c1ccc2ccccc2c1)c1ccc(O)c(O)c1	1.9	-31.9	0.1	-0.1	.	.
O=C(NCc1cccc(C(F)(F)F)c1)c1cnc(NC2CCC(O)CC2)s1 (stereo unspecified)	3.5	3.8	5.1*	0.1	-1.0	2.1
CS(=O)(=O)N(CC(=O)NCc1ccco1)c1ccc(F)cc1	5.0	-4.3	3.0	-0.2	.	.
NNc1nc(N2CCOCC2)nc(N(c2ccccc2)c2ccccc2)n1	10.4	8.4	9.0*	0.1	0.4	5.8
COc1cc(N=Cc2c(O)n(-c3ccccc3F)c(=S)[nH]c2=O)cc(OC)c1	2.4	10.2	5.4*	-0.1	-0.8	-4.9
CSc1ccc(CN2CCC3(CC2)CC3C(=O)NCc2cccnc2)cc1 (stereo unspecified)	2.2	6.6	1.8	-0.1	.	.
COc1ccc(CN2CCN(Cc3ccc4c(c3)OCO4)CC2)cc1C	37.7	3.2	0.8	0.0	.	.
CC1CCCCC1NC(=O)c1cccc([N+](=O)[O-])c1 (stereo unspecified)	-7.9	-4.6	-0.6	0.0	.	.
Nc1ncnc(Nc2ccc(S(=O)(=O)Nc3ncccn3)cc2)c1[N+](=O)[O-]	1.7	-8.7	4.9*	-0.1	0.5	0.2
NC(=O)c1ccc(-c2cc(NCCc3ccc(O)cc3)nc(N)n2)cc1	-7.8	-13.5	-1.8	0.1	.	.
COc1ccc(N(C(=O)COc2ccc(Cl)cc2)S(=O)(=O)c2ccc(C)cc2)cc1	-6.7	-3.0	-0.8	-0.1	.	.
CC[C@@H](C(=O)[C@@H](C)[C@@H](O)[C@H](C)[C@@H]1O[C@@H]([C@@H](CC)C(=O)O)CC[C@@H]1C)[C@H]1O[C@]2(C=C[C@@H](O)[C@]3(CC[C@@](C)([C@H]4CC[C@](O)(CC)[C@H](C)O4)O3)O2)[C@H](C)C[C@@H]1C	-4.0	77.7*!	10.7*!	-0.1	-0.3	6.0
N#Cc1c(NC(=O)CCc2ccccc2)sc2c1CCCCCC2	-11.7	0.3	0.0	0.0	.	.
CC1CCc2c(sc(NC(=O)c3ccccc3Br)c2C(=O)OC(C)C)C1 (stereo unspecified)	-1.9	10.6	-0.9	0.0	.	.
Cc1cc(C(C)(C)C)ccc1OCCCNCCN	9.8	1.3	4.2	-0.1	.	.
COc1ccc(SCCC(=O)Nc2ccc(Br)cc2)cc1	-8.4	11.2	5.2*	0.5	1.9	8.8
Cc1cc(=O)oc2c(C)c(OCC(=O)N(C)C)ccc12	3.1	-7.3	18.4*	0.8	0.1	-3.0
Cn1c(=O)cc(N2CCCCC2)n(Cc2ccc(F)cc2F)c1=O	-5.6	-10.1	5.7*	0.3	-1.7	-7.5
COc1ccccc1CN1CCC(C(=O)N2CCCC2)CC1	45.2	-8.4	-1.3	-0.1	.	.
Cc1cc(Br)ccc1N1C(=O)/C(=C/c2ccc(Br)cc2)C=C1c1ccccc1	-3.9	0.3	1.7	-0.1	.	.
Fc1ccc(OCCCN2CCNCC2)cc1	36.8	1.0	-1.0	0.1	.	.
O=C(CSc1nc(-c2cccc([N+](=O)[O-])c2)cs1)N1CCOCC1	7.7	5.5	1.6	-0.5	.	.
COC(=O)Nc1ccc(S(=O)(=O)N2CCCC(C(=O)O)C2)cc1 (stereo unspecified)	2.7	2.4	11.3*	0.1	-0.4	-9.0
COc1cc2[nH]c(=S)n(C3CC3)c(=O)c2cc1OC	9.6	19.2	0.9	-0.2	.	.
CC(C)(C)CN1CCNC(=O)C1CC(=O)NC1CCCCCCC1 (stereo unspecified)	10.6	-13.4	11.3*	0.1	-0.8	-3.8
